# Only some compounds are listed: those with a hit (about 12% of all), similar ones and a draw of the others.
# JMJD2A Tudor inh = qHTS Assay for Inhibitors of JMJD2A-Tudor Domain. Lysine-specific demethylase 4A (Homo sapiens), O75164. AlphaScreen JMJD2A-Tudor / H3K4me3 peptide binding. Potency, µM (series often up to 114 µM), inactives show at the top dose activity change, negative = inhibition, actives largely listed as inhibitors. 390,000 compounds, 4.4% hits. AID 504339, 2011; further: on the % scale 0 is the no-effect control and ±100 the full control effect; nearly all actives have a fitted effect of over 50% in size
# HP1b binding inh = HTS for Inhibitors of HP1-beta Chromodomain Interactions with Methylated Histone Tails; AlphaScreen HP1-beta / biotin-H3K9me3 peptide binding; Potency, µM (series often up to 114 µM), for inactives: at the highest dose activity change, negative = inhibition, most hits filed as inhibitors; 390,000 compounds, 0.56% hits; AID 540317, 2011; further: nearly all actives have a fitted effect of over 70% in size
#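 HP1-beta protein (50 nM final) preincubated 30 min at room temperature with biotinylated H3(1-18)K9me3 peptide (50 nM) in PBS pH 7.4, 0.01% Tween-20, then compound added for 30 min. AlphaScreen streptavidin donor/nickel chelate acceptor beads (10 ug/mL final), 30 min dark, luminescence read.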
# BAZ2B block = qHTS Assay for Inhibitors of BAZ2B; 360,000 compounds, 4.4% hits; AID 504333, 2011; Potency, µM (series often up to 114 µM), for the others: at the top dose activity change, negative = inhibition, most hits filed as inhibitors; Bromodomain adjacent to zinc finger domain protein 2B (Homo sapiens), Q9UIF8; AlphaScreen BAZ2B-H3K14Ac peptide displacement; further: on the % scale 0 is the no-effect control and ±100 the full control effect; nearly all actives have a fitted effect of over 60% in size
#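 Protein-peptide AlphaScreen: BAZ2B 50 nM, b-H3K14Ac 50 nM, 1x PBS pH 7.4 + 0.01% Tween-20. Preincubation 30 min RT; cpd 30 min RT (top 110 uM); beads 20 min RT, light-protected.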
# L3MBTL1 inh = qHTS Assay for the Inhibitors of L3MBTL1; Potency, µM (titrated, usually from 57.1 µM), for the others: at the highest dose activity, negative = inhibition, most hits filed as inhibitors; AlphaScreen L3MBTL1–H3K9me1 peptide binding; Lethal(3)malignant brain tumor-like protein 1 (Homo sapiens), Q9Y468; 230,000 compounds, 0.66% hits; further: on the % scale 0 is the no-effect control and ±100 the full control effect; nearly all actives have a fitted effect of over 60% in size
# Target sequence (Q9Y468 whole entry, looked up): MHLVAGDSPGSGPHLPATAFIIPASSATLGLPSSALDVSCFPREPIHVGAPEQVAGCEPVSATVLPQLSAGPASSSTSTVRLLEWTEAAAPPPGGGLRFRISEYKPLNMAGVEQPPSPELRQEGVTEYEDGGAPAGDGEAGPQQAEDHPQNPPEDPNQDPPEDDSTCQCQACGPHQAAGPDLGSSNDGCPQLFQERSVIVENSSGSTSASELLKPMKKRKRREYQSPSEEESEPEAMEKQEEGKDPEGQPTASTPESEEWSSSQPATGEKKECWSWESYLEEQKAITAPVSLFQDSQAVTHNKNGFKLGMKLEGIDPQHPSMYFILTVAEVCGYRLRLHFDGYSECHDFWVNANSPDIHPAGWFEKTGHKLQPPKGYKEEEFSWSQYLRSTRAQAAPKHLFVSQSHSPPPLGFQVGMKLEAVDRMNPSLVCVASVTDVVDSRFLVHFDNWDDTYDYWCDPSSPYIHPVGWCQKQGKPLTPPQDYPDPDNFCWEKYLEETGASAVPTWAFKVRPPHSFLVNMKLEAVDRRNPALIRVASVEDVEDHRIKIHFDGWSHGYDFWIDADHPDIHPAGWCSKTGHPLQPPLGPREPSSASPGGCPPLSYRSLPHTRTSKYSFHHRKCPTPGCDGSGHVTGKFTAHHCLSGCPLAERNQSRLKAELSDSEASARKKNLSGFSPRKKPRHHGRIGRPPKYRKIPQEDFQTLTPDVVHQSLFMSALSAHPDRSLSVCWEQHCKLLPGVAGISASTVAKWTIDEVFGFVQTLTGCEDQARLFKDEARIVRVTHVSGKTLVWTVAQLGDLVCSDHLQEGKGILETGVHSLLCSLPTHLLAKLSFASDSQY
#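 L3MBTL1 (50 nM) pre-complexed 30 min with biotinylated H3(1-15)K9me1 peptide (75 nM), then compounds added for 30 min at room temperature; AlphaScreen streptavidin donor/nickel chelate acceptor beads (10 ug/mL final) read after 30 min dark incubation.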
# Sfp PPTase inh = qHTS Assay for Inhibitors of Bacillus subtilis Sfp phosphopantetheinyl transferase (PPTase). 4'-phosphopantetheinyl transferase ffp (Bacillus subtilis), Q9F4F7. Biochemical Sfp PPTase activity, qHTS. Potency, µM, without a hit: largest response in the series, negative = inhibition, most hits filed as inhibitors. 310,000 compounds, 3.5% hits. AID 1490, 2009;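 further: the enzyme is Sfp with the accession as filed and its product quenches rhodamine fluorescence; 0% = enzyme reaction without inhibitor and -100% = no enzyme wells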
#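 Buffer: 50 mM Hepes-Na pH 7.6, 10 mM MgCl2, 0.01% Nonidet P-40, 0.01% BSA. Enzyme 15 nM, pre-exposed to compound 15 min; substrates then added and fluorescence change tracked over 30 min.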
# G9a block = qHTS Assay for Inhibitors of Histone Lysine Methyltransferase G9a | Histone-lysine N-methyltransferase EHMT2 (Homo sapiens), Q96KQ7 | G9a H3K9 monomethylation, AlphaScreen, 2 h | Potency, µM (highest dose often 102 µM), without a hit: at the highest dose activity, negative = inhibition, actives largely listed as inhibitors | 350,000 compounds, 8.8% hits | AID 504332, 2011; further: on the % scale 0 is the no-effect control and ±100 the full control effect; nearly all actives have a fitted effect of over 75% in size
#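 G9a (20 nM) was preincubated 15 min with compound, then reacted 2 h at room temperature with 500 nM biotin-H3K9 peptide and 20 µM SAM. Monomethyl-H3K9 detected by AlphaScreen using anti-H3K9me1 antibody.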
# Starred values were filed as active, the others as inactive; ? = inconclusive; nt = no result given; [ ] = another dose, or the depositor's remark. The call rests on the fitted dose curve; in most records, active means well fitted curve in the direction sought with a large enough effect; inconclusive means small, poorly fitted or top-dose-only effect, or another doubt; inactive means no such curve, though single readings can be large; an effect the other way counts as inactive or inconclusive. Potency means the concentration at half of the fitted maximal effect.
SMILES,JMJD2A Tudor inh,HP1b binding inh,BAZ2B block,L3MBTL1 inh,Sfp PPTase inh,G9a block
COCCOC1CCN(C(=O)C2CCC(=O)N(CCc3ccccc3)C2)CC1 (stereo not drawn),-8.3%,21.7%,17.3%,nt,1.0%,nt
Cc1cc(C)n(Cc2n[nH]c(=S)n2Cc2ccccc2)n1,22.4µM*,43.9%,-4.7%,-3.0%,-5.8%,15.8µM*
COc1ccc(C2CC(=O)c3cc(-c4nc(-c5cccc([N+](=O)[O-])c5)cs4)c(=O)n(-c4ccccc4C)c3C2)cc1 (stereo not drawn),-15.7%,24.4%,?,nt,nt,3.55µM*
O=C(NCc1ccccc1)c1ccc(/C=N/O)nc1,7.94µM*,20.3%,56.2µM*,-6.4%,-19.3%,10µM*
COC(=O)c1cccc(CN2C(=O)SC(Nc3ccc(Br)cc3)C2=O)c1 (stereo not drawn),-13.7%,29.9%,?,nt,nt,-5.7%[59 µM]
O=C(c1ccc(-c2cccc(Cl)c2)o1)N1CCN(c2ccc([N+](=O)[O-])cc2)CC1,39.8µM*,-9.1%,0.2%,-4.0%,-22.6%,4.0%[59 µM]
CC(=O)N1CCN(S(=O)(=O)c2ccc(S(=O)(=O)NC3CCCCC3)cc2)CC1,-14.4%,22.0%,-1.8%,nt,8.2%,50.1µM*
COc1ccc(Cl)cc1NC(=O)N1CCN(c2ccccc2OC)CC1,-14.4%,13.7%,-15.4%,-5.2%,21.5%,-6.0%
O=C(CSc1ccccc1)Nc1ccc2c(c1)OCCO2,-10.2%,19.6%,-5.2%,nt,10.3%,79.4µM*
O=C(NCc1ccccc1)c1ccc2c(=O)[nH]c3c(C(=O)NCC4CCCO4)sc(=S)n3c2c1 (stereo not drawn),?,?,39.8µM*,4.7%,-15.7%,44.7µM*
CCCCN(C)C(=O)C1CCN(Cc2cccc(OCc3ccccc3)c2)CC1,39.8µM*,-7.5%,?,-4.1%,-20.7%,12.6µM*
CCc1cc2cc(C)ccc2nc1SCC(=O)N1CCN(C(=O)c2ccco2)CC1,?,-8.3%,?,-9.9%,-19.2%,?
O=C(CCNS(=O)(=O)c1ccc2[nH]c(=O)oc2c1)NCc1ccccc1,-5.4%,48.4%,-13.8%,nt,9.5%,5.7%
Cc1ccc(NS(=O)(=O)c2cc3c(cc2-c2ccccc2)NC(=O)CO3)cc1C,-29.3%,nt,nt,nt,nt,nt
Cc1ccc(CCC(=O)Nc2ccc(S(N)(=O)=O)cc2)o1,-10.2%,12.8%,14.8%,nt,5.01µM*,2.24µM*
CC1CC(C)CN(C(=O)C2CCN(C(=O)Nc3ccccc3)CC2)C1 (stereo not drawn),0.7%,51.3%,5.1%,6.2%,nt,-21.7%
O=C(NCc1ccccn1)c1cc(Cl)ccc1OCc1ccccc1,-11.6%,55.4%,11.3%,nt,-10.3%,nt
COc1cccc(CNC(=O)Cc2ccc(NC(=O)C3=C(C)OCCS3)cc2)c1,?,17.3%,50.1µM*,nt,1.9%,-12.9%
Cn1nnc(NC(=S)NC(=O)c2cc3ccccc3o2)n1,-20.4%,5.7%,-14.2%,nt,50.1µM*,?
CC(=O)N(C)c1nnc(-c2ccccn2)s1,-19.5%,42.5%,-34.8%,-2.6%,10.4%,-4.6%[59 µM]
